A short description of this test: chemical genetic growth profiling, strain panel (AID 1159580).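 Further: tested at 20 µM; growth read once vehicle control cultures reached saturation at 30 °C; 1 = growth at the plate median or of vehicle wells.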 Conditions: growth OD.
The mark [1] stands for this setting: S. cerevisiae deletion strains, locus YAL013W, strain DEP1, stronger effect = lower value.
Setting [2] is: S. cerevisiae deletion strains, locus YDR150W, strain NUM1, stronger effect = lower value.
Setting [3] is: S. cerevisiae deletion strains, locus YJR075W, strain HOC1, stronger effect = lower value.
Where [4] appears, read: S. cerevisiae deletion strains, locus YMR307W, strain GAS1, stronger effect = lower value.
Where [5] appears, read: S. cerevisiae deletion strains, locus YNL128W, strain TEP1, stronger effect = lower value.
Where [6] appears, read: S. cerevisiae deletion strains, locus YNL153C, strain GIM3, stronger effect = lower value.

The record followed here is PubChem BioAssay AID1159580 (chemical genetic matrix, 2015).

The campaign covered roughly 5,500 compounds. About 2,000 (36%) were called active. Roughly 18% stayed inconclusive and do not appear here. The list shows a part of the results. A number with no mark means an inactive call. No stated cut-off is given here; in the data, active means normalized growth mostly below about 0.91 (no sharp cut-off); inconclusive means no clear call, values can overlap the other calls; inactive means mostly above about 0.92.

As to `COC(=O)c1cccc(NC(=O)CC2C(=O)NCCN2C(=O)c2cccs2)c1` (centres undefined), the normalized growth is 1.02 under setting [1]; 1.02 (S. cerevisiae deletion strains, locus YBR229C, strain ROT2, stronger effect = lower value); 1 (S. cerevisiae deletion strains, locus YDL101C, strain DUN1, stronger effect = lower value); 1.04 (S. cerevisiae deletion strains, locus YDL134C, strain PPH21, stronger effect = lower value); 0.982 under setting [2]; 1.01 (S. cerevisiae deletion strains, locus YEL061C, strain CIN8, stronger effect = lower value). Besides, the normalized growth reads like this: (S. cerevisiae deletion strains, locus YGR078C, strain PAC10, stronger effect = lower value) 1.01; (S. cerevisiae deletion strains, locus YHR030C, strain SLT2, stronger effect = lower value) 1.07; (S. cerevisiae deletion strains, locus YHR087W, strain rtc3, stronger effect = lower value) 0.987; (S. cerevisiae deletion strains, locus YJL187C, strain SWE1, stronger effect = lower value) 0.989; (S. cerevisiae deletion strains, locus YJR043C, strain POL32, stronger effect = lower value) 1.02; under setting [3], 1.01. The normalized growth is, setting by setting: (S. cerevisiae deletion strains, locus YLR039C, strain RIC1, stronger effect = lower value) 1.02; (S. cerevisiae deletion strains, locus YLR058C, strain SHM2 (second series), stronger effect = lower value) 0.996; (S. cerevisiae deletion strains, locus YLR085C, strain ARP6, stronger effect = lower value) 0.997; (S. cerevisiae deletion strains, locus YLR262C, strain YPT6, stronger effect = lower value) 1.08; (S. cerevisiae deletion strains, locus YML094W, strain GIM5, stronger effect = lower value) 0.993; (S. cerevisiae deletion strains, locus YMR219W, strain ESC1, stronger effect = lower value) 1.01. In addition, the normalized growth reads like this: (S. cerevisiae deletion strains, locus YMR263W, strain SAP30, stronger effect = lower value) 0.958; under setting [4], 1.01; under setting [5], 1.01; under setting [6], 1.01; (S. cerevisiae deletion strains, locus YNL298W, strain CLA4 (second series), stronger effect = lower value) 1.04; (S. cerevisiae deletion strains, locus YNL322C, strain KRE1, stronger effect = lower value) 1. Further, the normalized growth is 1.03 (S. cerevisiae deletion strains, locus YNR030W, strain Alg12, stronger effect = lower value); 0.941 (S. cerevisiae deletion strains, locus YPL055C, strain LGE1, stronger effect = lower value); 1.01 (S. cerevisiae deletion strains, locus YPL241C, strain CIN2, stronger effect = lower value); 1.1 (S. cerevisiae deletion strains, locus YPR135W, strain CTF4, stronger effect = lower value); 1.02 (S. cerevisiae strains, strain wild type, stronger effect = lower value).

As to `COC(=O)Nc1nc2ccc(C(=O)c3cccs3)cc2[nH]1`, the normalized growth under setting [1] was 1.03; the normalized growth (S. cerevisiae deletion strains, locus YAL040C, strain CLN3, stronger effect = lower value) is 0.635 (active); the normalized growth (S. cerevisiae deletion strains, locus YCL061C, strain MRC1 (second series), stronger effect = lower value) is 1.01; the normalized growth under setting [2] is 0.994; the normalized growth (S. cerevisiae deletion strains, locus YDR363W, strain ESC2, stronger effect = lower value) was 1.03; the normalized growth (S. cerevisiae deletion strains, locus YER002W, strain NOP16, stronger effect = lower value) was 1.01. The normalized growth was 1.03 (S. cerevisiae deletion strains, locus YGR229C, strain SMI1, stronger effect = lower value); 1.04 under setting [3]; 1.01 under setting [4]; 0.73 (active) under setting [5]; 0.124 (active) under setting [6]; 0.715 (active) (S. cerevisiae deletion strains, locus YNL175C, strain NOP13, stronger effect = lower value). The normalized growth reads like this: (S. cerevisiae deletion strains, locus YNL197C, strain WHI3, stronger effect = lower value) 0.429 (active); (S. cerevisiae deletion strains, locus YNL224C, strain SQS1, stronger effect = lower value) 0.605 (active); (S. cerevisiae deletion strains, locus YOR083W, strain WHI5 (second series), stronger effect = lower value) 0.442 (active).
